# PubChem BioAssay AID1220 (Sanford-Burnham Center for Chemical Genomics, 2008)
# In all, about 190,000 compounds went through this assay and about 1,300 (0.68%) were called active. This is one part of a sample in which actives are shown more often than they occur. Cut-off read from the data, not from the text of the source: active = inhibition above about 50%; inactive = the rest.
# Molecular target: Mannose-6-phosphate isomerase (Homo sapiens) (UniProt P34949)
# Test: MPI inhibition at elevated mannose 6-phosphate – biochemical, fluorescence intensity, high mannose 6-phosphate, primary screen (AID 1220)
# Settings: recombinant PMI enzyme, coupled fluorescence intensity; at 20 µM; active compounds read high
# Chain of Mannose-6-phosphate isomerase (Homo sapiens) (P34949 whole entry, looked up): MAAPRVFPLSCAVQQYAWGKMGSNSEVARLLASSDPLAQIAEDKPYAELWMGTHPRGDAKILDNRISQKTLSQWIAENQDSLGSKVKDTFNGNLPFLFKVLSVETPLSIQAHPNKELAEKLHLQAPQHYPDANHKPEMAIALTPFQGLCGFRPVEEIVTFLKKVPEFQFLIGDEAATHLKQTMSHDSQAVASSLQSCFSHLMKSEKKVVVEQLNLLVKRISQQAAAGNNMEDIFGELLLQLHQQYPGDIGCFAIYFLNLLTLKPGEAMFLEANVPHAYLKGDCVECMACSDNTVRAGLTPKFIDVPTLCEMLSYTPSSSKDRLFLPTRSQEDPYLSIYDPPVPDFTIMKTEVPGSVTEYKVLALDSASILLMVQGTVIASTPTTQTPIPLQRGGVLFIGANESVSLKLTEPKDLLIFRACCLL
row,Compound,inhibition
1,CC(C)N1CCN(c2ccncc2S(=O)(=O)N2CCOCC2)CC1,-5.7% (inactive)
2,CN(C)N1C(N)=C(C#N)C(c2cccnc2)C2=C1CC(C)(C)CC2=O (configuration not stated),8.6% (inactive)
3,Nc1c(C(=O)Nc2ccccc2)sc2nc(-c3ccco3)ccc12,15.1% (inactive)
4,O=C(COC(=O)COc1cccc(Br)c1)Nc1c(Cl)cccc1Cl,4.6% (inactive)
5,Cc1ccc(-n2nnnc2Sc2nc([N+](=O)[O-])nn2C)cc1,18.5% (inactive)
6,COc1ccc(S(=O)(=O)Nc2cc3c4c(oc3c3ccccc23)CCCC4=O)cc1,14.6% (inactive)
7,CCN(CC)C(=O)CSc1nc2ccccc2c(=O)n1OC,4.5% (inactive)
8,CC(NC(=O)c1cc2ccccc2o1)c1ccccc1 (configuration not stated),-9.3% (inactive)
9,COc1ccc2c(c1)CCc1sc(NC(=O)c3ccco3)nc1-2,60.6% (active)
10,COCCSc1nnc(NC(=O)C2CCCCC2)s1,-1.4% (inactive)
11,COc1cc(C2CC(=O)NC3=C2C(=O)CC(C)(C)C3)cc(OC)c1O (configuration not stated),54.4% (active)
12,CC12CN3CC(C)(CN(C1)C3c1ccc3ccccc3c1O)C2=O (configuration not stated),53.1% (active)
13,O=[N+]([O-])c1ccc(SCc2ccco2)cc1N1CCOCC1,1.4% (inactive)
14,CC(C)CN(C(=O)CSc1nnc(-c2ccco2)o1)c1c(N)n(Cc2ccccc2)c(=O)[nH]c1=O,-2.6% (inactive)
15,Cc1ccc(C)c(N2CCN(CCCNC(=O)Cn3cccc3C(=O)c3ccccc3)CC2)c1,-7.6% (inactive)
16,CCC1(C)COC2(OC1)C(=O)Nc1ccccc12 (configuration not stated),8.2% (inactive)
17,O=C(CCCCCn1c(=S)[nH]c2ccccc2c1=O)NCc1ccc2c(c1)OCO2,-9.7% (inactive)
18,CCn1c(=O)c(C(=O)NNS(=O)(=O)c2ccc(Cl)cc2)c(O)c2ccccc21,-7.4% (inactive)
19,Cc1ccc2sc(N(CCCN(C)C)C(=O)c3ccc(Br)s3)nc2c1C,-10.3% (inactive)
20,CCOCCCNC(=S)Nc1ccc2nc(N3CCCC3)cc(C)c2c1,50.2% (active)
21,CC(C)N(C(=O)CSc1nnc(CN2CCCCCC2=O)n1-c1ccccn1)C(C)C,-4.7% (inactive)
22,Cc1nn2cnc3sc4c(c3c2nc1=O)CCCC4,1.4% (inactive)
23,O=C1ON=C(c2ccccc2)/C1=C/c1ccc(-c2ccccc2[N+](=O)[O-])o1,-11% (inactive)

row,Compound,inhibition
1,CCOC(=O)C1(Cc2ccccc2C)CCCN(Cc2ccc(NC(C)=O)cc2)C1 (configuration not stated),-4.1% (inactive)
2,O=C(N/N=C\c1ccc(-c2ccc([N+](=O)[O-])cc2)o1)C1COc2ccccc2O1 (configuration not stated),-8.4% (inactive)
3,C=CCNC(=S)N1CCC(C(=O)c2ccc3c(c2)OCCO3)CC1,12.3% (inactive)
4,Oc1c(Cl)cc(Cl)cc1C=Nc1ccccc1N1CCCC1,33.7% (inactive)
5,Cc1cc(Nc2ccc(F)cc2Cl)n2ncnc2n1,16.6% (inactive)
6,CCOC(=O)C1=C(CSc2nc(C)cc(C)c2C#N)OC(N)=C(C#N)C1c1cccs1 (configuration not stated),55.7% (active)
7,CCOc1ccccc1NC(=O)COC(=O)C(CC)c1ccccc1 (configuration not stated),64.5% (active)
8,O=C(NC(=S)Nc1cccc2ncccc12)c1cccs1,67.1% (active)
9,CC(C)CCN1CCN(C2CCN(c3ccccc3)CC2)CC1CCO (configuration not stated),7% (inactive)
10,S=C(Nc1ccc2nccnc2c1)N1CCOCC1,69.2% (active)
11,C=CCN(C(=O)CCC(=O)Nc1cc(C)on1)C(C(=O)NC1CCCC1)c1cccnc1 (configuration not stated),12.1% (inactive)
12,Cc1cc(C)nc(SCc2ccc(C(=O)N/N=C/c3cccc(O)c3O)cc2)n1,55% (active)
13,CNC(=O)c1[nH]cnc1C(=O)N[C@@H](Cc1ccccc1)C(=O)OC(C)(C)C,2.7% (inactive)
14,N#CC1=C(N)C2=C(N3CCCCC3)CCCC2C1(C#N)C#N (configuration not stated),11.7% (inactive)
15,CCOC(=O)c1cccc(NC(=O)CCc2ccccc2)c1,-0.6% (inactive)
16,CCN(CC)c1ccc(/C=N/N=C(c2ccccc2)c2ccccc2)c(O)c1,4.8% (inactive)
17,O=C(COC(=O)COc1ccccc1[N+](=O)[O-])NC1CCCC1,-5.1% (inactive)
18,CCN(C#N)c1nc(NC(C)C)nc(NC(C)(C)C)n1,5.4% (inactive)
19,CCN1CCN(Cc2nc3c(c(=O)n(C)c(=O)n3C)n2CCc2ccccc2)CC1,-1.1% (inactive)
20,CCC(=O)NC(c1cccs1)c1ccc2cccnc2c1O (configuration not stated),49.8% (inactive)
21,CCC(=O)Nc1c(C#N)c2nc3ccccc3nc2n1-c1ccccc1C,24.5% (inactive)
22,COC(=O)c1ccc(S(=O)(=O)N2CCCCC2)o1,9% (inactive)
23,Cc1cc(S(=O)(=O)N(Cc2ccc(C(C)C)cc2)CC2CCCO2)ccc1-n1cnnn1 (configuration not stated),-1% (inactive)

row,Compound,inhibition
1,COc1cc(N2CCCC2)ccc1[N+](=O)[O-],19.4% (inactive)
2,Cc1nc(-c2ccccc2)nc2[nH]c(C(C)C)cc(=O)c12,16.9% (inactive)
3,Cc1ccc(Cn2c(=O)sc3ccccc3c2=O)cc1,8% (inactive)
4,Cc1ccc(OCCn2cnc3ccccc3c2=O)c([N+](=O)[O-])c1,0.1% (inactive)
5,CCOC(=O)Cc1csc(NC(=O)NC2(C(F)(F)F)Oc3ccccc3O2)n1,21.4% (inactive)
6,Cc1cc(=O)[nH]c2c(N=Nc3ccc(O)cc3)c(N)nn12,45.7% (inactive)
7,COc1ccccc1-n1c(N)c(C(=O)NCC2CCCO2)c2nc3ccccc3nc21 (configuration not stated),-18.2% (inactive)
8,O=CN1CCN(C(C(=O)NC2CCCCC2)c2cc3c(cc2[N+](=O)[O-])OCO3)CC1 (configuration not stated),58.3% (active)
9,COc1ccc2c(c1)C1=NN(/C(C)=C/C(C)=O)C(c3ccc(F)cc3)C1CC2 (configuration not stated),56.3% (active)
10,COc1ccc(Oc2coc3cc(OC(=O)/C=C/c4ccccc4)ccc3c2=O)cc1,6.5% (inactive)
11,O=C(Nc1cccc2cccnc12)c1cccc2ccccc12,-6.9% (inactive)
12,O=C(Cc1ccc(Cl)c(Cl)c1)Nc1cccc2ncccc12,8.6% (inactive)
13,C=CCn1c(SCC(=O)c2ccc(Cl)cc2)nnc1-c1ccc2c(c1)OCO2,-0.6% (inactive)
14,Cc1oc(C(C)(C)C)c(CN2CCOCC2)c1C(=O)O,-2.9% (inactive)
15,COc1ccc2c(c1)C1=NN(/C(C)=C\C(C)=O)C(c3ccccc3)C1CC2 (configuration not stated),47.7% (inactive)
16,Cc1ccc2[nH]c(=O)c(-c3nc4c(C)cccn4c3NCc3ccco3)cc2c1,55.2% (active)
17,CN(C)C=Nc1ccc2nn(-c3ccccc3)nc2c1,60.2% (active)
18,Cc1cccc(C(=O)Oc2ccccc2-c2nnco2)c1,-9.6% (inactive)
19,Oc1c(C(Nc2nccs2)c2ccc(C(F)(F)F)cc2)ccc2cccnc12 (configuration not stated),24.5% (inactive)
20,CC[n+]1ccc(C[n+]2ccccc2)c2ccccc21,97.1% (active)
21,COc1cccc(-n2c(C)c3c(OC)cccc(=O)c3c2C)c1,61% (active)
